S1P2 ag: S1P2 receptor agonists, primary screen, cell-based; 0.46% of 97,000 active; activation, % at 4.5 µM; Sphingosine 1-phosphate receptor 2 (Homo sapiens), O95136; S1P2-expressing cell line, agonist reporter read-out; in the data active = activation above about 16%;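 also: 0% = vehicle low control and 100% = maximal reference agonist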
cytoskel mod: modifiers of F-actin cytoskeleton organization, primary screen, imaging, HUVEC, phalloidin staining, high-content imaging; 0.18% of 91,000 active; inhibition, % at 2 µM; HUVEC TNFa F-actin phalloidin imaging;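 active = inhibition above the batch mean plus 3 SD and confirmed as a hit by visual image inspection, cut at about 30% in these data, passing the limit was not always enough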
GALR2 blocker: GALR2 antagonists in receptor-expressing cells, primary screen; Galanin receptor type 2 (Homo sapiens), O43603; antagonist mode; inhibition, % at 4 µM; 0.39% of 140,000 active; AID 828, 2007; in the data active = inhibition above about 27%;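 also: cells stimulated with galanin 1-16 at roughly its EC80; 0% = agonist challenge control and 100% = basal control without agonist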
Target sequence (O43603 whole entry, looked up): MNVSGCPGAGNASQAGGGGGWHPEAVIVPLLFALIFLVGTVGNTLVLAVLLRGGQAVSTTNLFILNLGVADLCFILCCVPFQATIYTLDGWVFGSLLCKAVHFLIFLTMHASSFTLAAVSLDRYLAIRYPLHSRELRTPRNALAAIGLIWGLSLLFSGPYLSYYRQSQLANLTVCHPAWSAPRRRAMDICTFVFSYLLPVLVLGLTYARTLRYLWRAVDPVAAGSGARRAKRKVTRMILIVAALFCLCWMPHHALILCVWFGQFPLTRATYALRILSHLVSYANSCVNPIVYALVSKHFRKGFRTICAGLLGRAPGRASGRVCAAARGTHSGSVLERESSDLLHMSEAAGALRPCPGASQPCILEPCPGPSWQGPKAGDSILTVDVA
GALR2 ag: GALR2 receptor agonists, primary screen, cell-based. Galanin receptor type 2 (Homo sapiens), O43603. GALR2-expressing cells, agonist activation read-out. activation, % (no concentration beside the values). 0.48% of 140,000 active. AID 803, 2007; in the data active = activation above about 5%, passing the limit was not always enough;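 also: 0% = vehicle buffer wells and 100% = reference agonist at full effect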
S1P2 blocker: human S1P2 receptor antagonists, primary screen, cell-based. 0.21% of 97,000 active. inhibition, % at 5 µM. cell-based S1P2 antagonist assay, inhibition at 5 uM. AID 736, 2007; in the data active = inhibition above about 45%;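 also: CRE beta-lactamase reporter cells expressing human S1P2 stimulated with S1P; 0% = agonist at EC80 alone and 100% = agonist plus reference antagonist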
The depositor's hits bear a star; . = not tested or not shown. Compounds with a hit are over-represented: about 1.3% of the library has one in this group of screens.

SMILES | S1P2 ag | cytoskel mod | GALR2 blocker | GALR2 ag | S1P2 blocker
COc1ccc(C2CC23N=C(c2ccccc2)OC3=O)cc1 (stereo unspecified) | . | . | -9.2 | 0.5 | .
COc1ccc(-c2cc(C#N)nc(Oc3ccc(Cl)cc3)n2)cc1 | . | . | -23.0 | 0.7 | .
Nc1c(C(=O)NCc2ccc(F)cc2)c2nc3ccccc3nc2n1CCCN1CCOCC1 | 44.8* | -3.0 | -42.6 | 41.1* | -70.5
COc1cc(CNC2CCCC2)cc(Cl)c1OCc1ccccc1F | -1.6 | -12.3 | -9.3 | 7.3 | 5.2
Cc1ccc(CC2S/C(=C(/C#N)C(=O)NCc3ccco3)N(c3ccccc3)C2=O)cc1 (stereo unspecified) | -4.2 | 63.4* | 4.7 | -2.3 | 10.1
CCn1c(/C=C/c2c(C)[nH]c3ccccc23)nc2ccccc2c1=O | . | . | 7.1 | 7.3* | .
CCc1nnc(NC(=O)CSc2nnc(COc3ccccc3)n2Cc2ccccc2)s1 | -4.6 | -22.0 | -4.6 | -1.2 | 1.9
CCc1cc2c(CN3CCN(CC)CC3)cc(=O)oc2cc1O | 3.9 | 10.5 | 2.5 | 4.9* | 12.9
COc1ccc(CNC(=O)c2c(N)n(CCCN3CCOCC3)c3nc4ccccc4nc23)cc1 | 39.2* | 3.0 | -34.6 | 32.5* | -73.2
CCCCn1c(NC(=O)c2ccccc2Cl)c(C#N)c2nc3ccccc3nc21 | 14.2 | -7.9 | -0.9 | 7.3* | -6.8
O=C(Nc1ccc(-c2nc3ncccc3o2)cc1)c1ccc(Br)o1 | -1.3 | -21.7 | -13.6 | 2.6 | 53.8*
CN(CC(=O)Nc1ccc(Cl)cc1)c1ccc(S(=O)(=O)N2CCCCC2)cc1[N+](=O)[O-] | . | . | 4.6 | -0.8 | .
CCC1CCCCN1C(=S)NC1CCCCC1 (stereo unspecified) | . | . | -3.6 | 0.4 | .
CC1(C)CC(=O)c2cc(OCC(=O)NCCCN3CCN(c4ccc(F)cc4)CC3)ccc2O1 | -3.4 | 47.9* | -0.4 | -0.3 | 25.2
CC(=O)c1cccc(NS(=O)(=O)c2ccc(N/C=C\C(=O)c3ccc(C)cc3)cc2)c1 | -9.1 | -19.9 | 10.4 | 1.2 | 67.2*
Cc1ccc(C(=O)NNC(=O)CSc2nnc3c(n2)[nH]c2ccc(C)cc23)cc1 | -9.1 | 13.0 | -6.8 | -1.0 | 4.5
CCCCn1c(SCC(=O)Nc2cc(C(F)(F)F)ccc2Cl)nnc1C(CC)N(C)C (stereo unspecified) | . | . | 1.0 | 0.3 | .
CCOC(=O)C1=C(C)Nc2sc(C(=O)c3ccc(C)cc3)c(N)c2C1c1ccc(C(=O)OC)cc1 (stereo unspecified) | . | . | 1.2 | 5.5* | .
CC(/C=N/n1c(-c2ccc(Cl)cc2)n[nH]c1=S)=C\c1ccco1 | . | . | 7.8 | -0.1 | .
Cc1ccc(NS(=O)(=O)c2cc(C(=O)NCCSc3ccc(C)cc3)ccc2C)cc1 | -5.7 | -4.8 | 0.8 | -2.0 | 18.0
O=C1/C(=C/c2cccnc2)CCC/C1=C\c1cccnc1 | . | . | 22.6 | -1.2 | .
Cc1nc(N2CCN(Cc3nc4ccccc4[nH]3)CC2)c2oc3ccccc3c2n1 | 1.9 | 3.2 | 24.2 | -3.1 | -27.2
Cc1c(CCO)c(=O)n(-c2ccccc2)n1S(=O)(=O)c1ccc(Cl)cc1 | -0.8 | 31.2* | -3.6 | -0.7 | -15.6
CCN(CC)c1ncn(Cc2c(Cl)cccc2Cl)c2ncnc1-2 | 18.3* | -14.6 | -7.4 | -0.5 | -33.8
CCn1c(=O)cc(SCC(=O)Nc2cc(OC)c(OC)c(OC)c2)c2ccccc21 | 20.0* | 26.1 | -1.5 | -0.7 | -48.3
SMILES | S1P2 ag | cytoskel mod | GALR2 blocker | GALR2 ag | S1P2 blocker
CCOc1ccc2[nH]c(C)c(CN3CCOCC3)c(=O)c2c1 | -0.6 | 75.9* | -6.4 | -1.0 | 21.6
CCCCNC(=O)COC(=O)c1cc(C)nc2ccccc12 | -3.3 | 4.2 | -6.6 | -1.1 | -1.6
CCCCn1c(NC(=O)CC)c(C#N)c2nc3ccccc3nc21 | -1.6 | -14.8 | 2.2 | 0.1 | 8.7
COc1cc(CCC(=O)Nc2cccc(S(=O)(=O)N(C)C)c2)cc(OC)c1OC | . | . | 7.2 | 0.1 | .
CCCCn1nc(NC(=O)c2cccs2)c2cc3cc(OC)ccc3nc21 | 11.7 | 25.7 | 1.4 | 6.8* | 34.5
CCN(CC)c1ncnc2c1ncn2Cc1c(Cl)cccc1Cl | 18.6* | -14.7 | -1.9 | 1.1 | -74.7
Cc1noc2ncnc(Sc3ccc(Cl)cc3)c12 | -4.1 | -4.8 | 17.6 | -2.4 | 34.2
COc1cc(-c2nnc3sc(C4CCCCC4)nn23)cc(OC)c1OC | 19.8* | 23.5 | -9.4 | 1.7 | -21.1
CC(OC(=O)CCN1C(=O)c2cccc([N+](=O)[O-])c2C1=O)C(=O)Nc1cc(Cl)cc(Cl)c1 (stereo unspecified) | . | . | 20.1 | -0.3 | .
Cc1cccc2cc(C(c3nnnn3CC3CCCO3)N3CCc4ccccc4C3)c(=O)[nH]c12 (stereo unspecified) | 127.8* | -2.3 | 1.1 | -1.8 | 6.2
Cc1noc2ncnc(Sc3c(Cl)cccc3Cl)c12 | -5.8 | 2.1 | 20.2 | -2.5 | 47.9*
C=CCn1c(=N)c(C(=O)NCCCOC)cc2c(=O)n3ccccc3nc21 | 29.9* | 13.3 | -2.9 | 22.5* | -32.6

Source: PubChem
